Consider eight compounds from PubChem BioAssay (Tox21).

Results filed as inconclusive are left out. A number with no mark means an inactive call. The source made the active and inactive calls. Unless noted, calls come from the whole dose curve; as a rule, active = well fitted curve in the direction sought with a large enough effect in the repeat runs; inconclusive = weak or mixed curves; inactive = no such curve, though single readings can be large; an effect the other way counts as inactive or inconclusive.

The nature of assay [1]: qHTS assay to identify small molecule agonists of the vitamin D receptor (VDR) signaling pathway - cell viability counter screen (AID 743224). Note: nearly all actives have a fitted effect of over 50% in size. A digest of the protocol: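 Plated VDR-bla cells (4 h, 37C) received compound, incubated 16 h, then LiveBLAzer substrate 2 h RT; CellTiter-Glo added afterwards, luminescence read at 30 min.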
(Quantitative high-throughput screening tests each substance at several concentrations.)

Assay [2] in a line: qHTS assay to identify small molecule antagonists of the vitamin D receptor (VDR) signaling pathway - cell viability counter screen (AID 743225). Note: nearly all actives have a fitted effect of over 50% in size. A digest of the protocol:
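Viability counter screen run in the same wells as the beta-lactamase reporter assay: HEK 293T VDR-UAS-bla cells, 16 h compound exposure at 37C with 3 nM (final) 1-alpha,25-dihydroxyvitamin D3. CellTiter-Glo luminescence, 30 min, room temperature.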

A short description of assay [3]: qHTS assay to identify small molecule agonists of the NFkB signaling pathway (AID 1159509; active = well fitted curve in the direction sought with a large enough effect in the signal ratio in the repeat runs, not every such curve was filed as active; the % refers to the signal ratio). A digest of the protocol:
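After overnight attachment, reporter cells received test compounds, DMSO or positive controls and were incubated 5 hr at 37 C. FRET substrate was then added for 1.5 hr at room temperature before dual-emission fluorescence reading.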

A short description of assay [4]: qHTS assay to identify small molecule agonists of the NFkB signaling pathway - cell viability counter screen (AID 1159515; calls by dose curve; note: nearly all actives have a fitted effect of over 55% in size). Put shortly:
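Using the same wells as the NFkB reporter read, ME-180 NFkB-bla cells given compounds for 5 hr were assessed for viability via CellTiter-Glo, with luminescence taken after a 30 min room-temperature incubation.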

The nature of assay [5]: qHTS assay to identify small molecule agonists of the endoplasmic reticulum stress response signaling pathway (AID 1159516; active = well fitted activation curve with a large enough effect in the signal ratio in the repeat runs, not every such curve was filed as active; the % refers to the signal ratio). A digest of the protocol: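 An ESRE-bla HeLa cell assay: compounds were pin-transferred from DMSO onto overnight-plated cells and left 5 hr at 37 C. Substrate was then loaded for 2 hr at room temperature before reading fluorescence at 460 nm and 530 nm.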

Assay [6] is described as follows: qHTS assay to identify small molecule antagonists of the retinoid-related orphan receptor gamma (ROR-gamma) signaling pathway - cell viability counter screen (AID 1159520). Note: nearly all actives have a fitted effect of over 50% in size. A digest of the protocol: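 Tet-on ROR gamma CHO cells (1,000/well) were plated 4 hr, given compounds in DMSO for 2 hr at 37 C, then induced with 1 uM final doxycycline for 16 hr. Viability was read as ATP by CellTiter-Glo luminescence after 30 min.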

The target of assay [7] is Nuclear receptor ROR-gamma (Homo sapiens) (UniProt P51449). Description: qHTS assay to identify small molecule antagonists of the retinoid-related orphan receptor gamma (ROR-gamma) signaling pathway (AID 1159521; note: top concentration of the series differs between compounds; nearly all actives have a fitted effect of over 50% in size). Put shortly: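 Luminescence readout (ONE-Glo, 30 min RT) after 16 h doxycycline induction; loss of signal scored as antagonism. CHO cells with TET-inducible RORγ and RORE-LUC reporter; compounds added 2 h before 1 uM final doxycycline.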

A short description of assay [8]: qHTS assay to identify small molecule agonists of the AP-1 signaling pathway - cell viability counter screen (AID 1159525; calls by dose curve; note: nearly all actives have a fitted effect of over 55% in size). Put shortly: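 ME-180 AP-1-bla, 2500 cells/well, Opti-MEM + 0.5% dialyzed FBS; overnight 37 °C; cpd 15-pt titration, 5 h 37 °C; CellTiter-Glo 30 min RT; luminescence read; normalised to TOAB and DMSO controls.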
Assay [9] can be described thus: qHTS assay to identify small molecule agonists of the AP-1 signaling pathway (AID 1159526; calls by dose curve).
Assay [10] concerns the target Retinoic acid receptor RXR-alpha (Homo sapiens) (UniProt P19793). Description: qHTS assay to identify small molecule agonists of the RXR signaling pathway (AID 1159527; calls by dose curve; note: nearly all actives have a fitted effect of over 35% in size). Put shortly:
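Agonist mode; 9-cis retinoic acid positive control. HEK 293T UAS-bla reporter cells, 2% charcoal-stripped FBS, 16 hr compound exposure at 37 C/5% CO2. LiveBLAzer B/G FRET substrate 2 hr RT; ex 405, em 460/530 nm.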

Assay [11] is described as follows: qHTS assay to identify small molecule agonists of the RXR signaling pathway - cell viability counter screen (AID 1159529). Note: nearly all actives have a fitted effect of over 50% in size. A digest of the protocol:
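Luminescence from CellTiter-Glo (30 min, RT) measured viability in the same wells as the beta-lactamase reporter readout. Cells: GeneBLAzer RXR-alpha HEK 293T, 2% charcoal-stripped FBS. Compound exposure 16 hr, 37 C.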

Assay [12] is described as follows: qHTS assay to identify small molecule antagonists of the retinoid acid receptor (RAR) signaling pathway - cell viability counter screen (AID 1159551). Note: nearly all actives have a fitted effect of over 35% in size. A digest of the protocol:
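Retinol-stimulated (1 uM final) C3RL4 cells, compound 6 h, 37 C; readout CellTiter-Glo luminescence (ATP) after 30 min RT incubation.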

The nature of assay [13]: qHTS assay to identify small molecule antagonists of the retinoic acid receptor (RAR) signaling pathway (AID 1159552; note: nearly all actives have a fitted effect of over 50% in size). Put shortly: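 Luminescence from a RARE luciferase reporter in C3RL4 cells served as read-out. Cells received compounds together with 1 uM final retinol and incubated 6 hr at 37 C before detection reagent was added for 30 min at room temperature.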
Assay [14] can be described thus: qHTS assay to identify small molecule agonists of the retinoic acid receptor (RAR) signaling pathway (AID 1159553). Note: potency is the fitted concentration of half-maximal effect. To be noted: C3RL4 RARE luciferase reporter, agonist, 6 h; activation: at 73.3 µM (top of the series). Put shortly: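 Reporter readout comes from luciferase under RARE control in C3RL4 cells; compound exposure lasts 6 hr at 37 C in 5% CO2, and luminescence is recorded following a 30 min room-temperature incubation with reagent.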

The nature of assay [15]: qHTS assay to identify small molecule antagonists of the estrogen related receptor (ERR) signaling pathway from Tox21 library - cell viability counter screen (AID 1224834). Note: nearly all actives have a fitted effect of over 30% in size. Put shortly: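 After 17.5 h of compound exposure at 37 C, ERR cells are incubated with CellTiter-Fluor for 30 min and fluorescence intensity serves as the viability measure.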
A short description of assay [16]: qHTS assay to identify small molecule agonists of the constitutive androstane receptor (CAR) signaling pathway - cell viability counter screen (AID 1224836). Note: nearly all actives have a fitted effect of over 45% in size. Put shortly:
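Viability read-out: CellTiter-Fluor fluorescence after 23 h compound exposure at 37 C/5% CO2 in double-stable HepG2-CYP2B6-hCAR cells, with PK11195 present at 0.75 uM final; compounds tested in 15-point titration.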

A short description of assay [17]: qHTS assay to identify small molecule antagonists of the constitutive androstane receptor (CAR) signaling pathway - cell viability counter screen (AID 1224837). Note: nearly all actives have a fitted effect of over 45% in size. A digest of the protocol:
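Counter screen run in HepG2-CYP2B6-hCAR cells: 4 hr settle, compound titration (15 concentrations) with 50 nM CITCO, 23 hr at 37 C/5% CO2, CellTiter-Fluor fluorescence.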

Assay [18] addresses Nuclear receptor subfamily 1 group I member 3 (Homo sapiens) (UniProt Q14994). Description: qHTS assay to identify small molecule antagonists of the constitutive androstane receptor (CAR) signaling pathway (AID 1224838).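 Note: HepG2 cells stably expressing hCAR with CYP2B6 luciferase reporter stimulated by CITCO; nearly all actives have a fitted effect of over 40% in size.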 Put shortly:
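Cell line: HepG2 double-stable for hCAR and CYP2B6-2.2kb reporter. Agonist: CITCO, 50 nM final. Compounds: 15 concentrations, 24 h, 37 C. Detection: ONE-Glo luminescence.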

For assay [19], the target named is Luciferin 4-monooxygenase (Photinus pyralis) (UniProt P08659). Description: qHTS assay to identify small molecule inhibitors of firefly luciferase (AID 1224835). Note: nearly all actives have a fitted effect of over 25% in size. Put shortly: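 Quantitative HTS format; KM concentrations of both substrates. Purified P. pyralis FLuc activity quantified from luminescence images.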
Chain of Luciferin 4-monooxygenase (Photinus pyralis) (P08659 whole entry, looked up): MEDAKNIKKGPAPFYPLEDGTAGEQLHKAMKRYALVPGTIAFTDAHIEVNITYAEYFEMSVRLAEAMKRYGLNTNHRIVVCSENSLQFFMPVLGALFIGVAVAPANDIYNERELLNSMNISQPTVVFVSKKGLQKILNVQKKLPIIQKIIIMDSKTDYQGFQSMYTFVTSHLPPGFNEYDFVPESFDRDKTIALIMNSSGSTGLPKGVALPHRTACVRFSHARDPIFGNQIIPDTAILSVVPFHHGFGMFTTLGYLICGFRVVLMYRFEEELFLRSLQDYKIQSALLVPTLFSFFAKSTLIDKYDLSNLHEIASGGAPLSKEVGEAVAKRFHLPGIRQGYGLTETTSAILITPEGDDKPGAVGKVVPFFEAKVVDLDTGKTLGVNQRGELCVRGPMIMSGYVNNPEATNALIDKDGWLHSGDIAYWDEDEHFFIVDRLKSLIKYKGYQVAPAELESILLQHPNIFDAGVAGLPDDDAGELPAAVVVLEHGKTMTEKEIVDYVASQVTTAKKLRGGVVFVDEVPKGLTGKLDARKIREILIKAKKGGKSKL
The nature of assay [20]: qHTS assay to identify small molecule agonists of the endoplasmic reticulum stress response signaling pathway - cell viability counter screen (AID 1159517; calls by dose curve). A digest of the protocol:
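Luminescence readout: CellTiter-Glo, 30 min RT, same wells as the ESRE-bla reporter read. HeLa ESRE-bla, 1,500 cells/well, o/n 37 C; cpd 5 hr 37 C/5% CO2.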

Chain of Retinoic acid receptor RXR-alpha (Homo sapiens) (P19793 whole entry, looked up): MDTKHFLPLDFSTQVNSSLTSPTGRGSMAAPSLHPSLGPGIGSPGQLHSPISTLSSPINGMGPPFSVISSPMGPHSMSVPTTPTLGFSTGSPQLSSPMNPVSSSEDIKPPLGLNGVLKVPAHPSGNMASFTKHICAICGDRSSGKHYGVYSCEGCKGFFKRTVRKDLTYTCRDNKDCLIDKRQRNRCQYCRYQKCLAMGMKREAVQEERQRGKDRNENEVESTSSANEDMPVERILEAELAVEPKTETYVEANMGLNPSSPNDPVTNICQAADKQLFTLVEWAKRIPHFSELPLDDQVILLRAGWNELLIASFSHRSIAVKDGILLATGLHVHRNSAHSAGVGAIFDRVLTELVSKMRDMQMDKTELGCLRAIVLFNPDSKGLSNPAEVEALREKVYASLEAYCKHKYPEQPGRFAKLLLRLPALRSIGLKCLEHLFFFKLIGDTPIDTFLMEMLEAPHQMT
Chain of Nuclear receptor subfamily 1 group I member 3 (Homo sapiens) (Q14994 whole entry, looked up): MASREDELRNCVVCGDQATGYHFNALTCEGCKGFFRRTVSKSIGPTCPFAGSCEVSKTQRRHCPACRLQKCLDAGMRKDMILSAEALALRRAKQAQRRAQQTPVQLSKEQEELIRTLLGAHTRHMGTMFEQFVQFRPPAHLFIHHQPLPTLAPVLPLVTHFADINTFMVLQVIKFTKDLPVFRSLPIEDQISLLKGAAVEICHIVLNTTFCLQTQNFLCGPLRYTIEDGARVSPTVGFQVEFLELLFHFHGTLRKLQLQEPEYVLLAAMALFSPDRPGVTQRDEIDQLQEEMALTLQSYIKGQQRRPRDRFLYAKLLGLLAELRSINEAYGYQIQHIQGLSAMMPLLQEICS

`CCNC(=O)/C=C/c1cccc(Br)c1`: the outcome in assay [1], in [2], in [3], in [4], in [5] and in assay [6] was inactive. For the same compound, the compound was called inactive in assay [7], in assay [8], in assay [9], in assay [11], in assay [12] and in assay [16]. For the same compound, the Potency result in [10], in assay [13], in [15], in assay [17] and in assay [18] was “inactive” throughout. In addition, the Potency in [14] is 15 µM (active).
With `CN[C@@H]1[C@@H](O)[C@@H](O[C@@H]2[C@H](O)[C@H](O[C@H]3OC(CN)=CC[C@H]3N)[C@@H](N)C[C@H]2N)OCC1(C)O` (stereo partly drawn), the compound was classed as inactive in [1], in assay [2], in assay [3], in assay [4], in assay [5] and in assay [6]. For the same compound, the result in assay [7], in [8], in assay [9], in [11] and in [12] was inactive. The Potency entry in [10], in [13] and in assay [15] was “inactive” throughout.
As for `CCCCCCCC[Si](OCC)(OCC)OCC`, the call in [1], in assay [2], in [3], in assay [4], in [5] and in [6] was inactive. Moreover, the call in assay [7], in [8], in assay [9], in assay [12] and in assay [16] was inactive. The Potency entry in assay [10], in [13], in [14], in assay [19] and in assay [17] was “inactive” each time.
For `N#CCCOCCOCCC#N`, the compound was called inactive in [1], in assay [2], in [3], in assay [4], in assay [5] and in assay [6]. In addition, the outcome in assay [7], in assay [8], in assay [9], in assay [11], in assay [12] and in [16] was inactive. The Potency result in assay [10], in [13], in assay [14], in assay [15], in assay [19] and in [17] was “inactive” each time.
As for `C=C[Si](C)(C)O[Si](C)(C)C=C`, the call in assay [1], in assay [2], in assay [3], in assay [4], in assay [5] and in [6] was inactive. In addition, the result in assay [7], in [9], in assay [11], in assay [12] and in assay [16] was inactive. Moreover, the Potency result in [10], in assay [13], in assay [14], in assay [15] and in assay [19] was “inactive” throughout.
With `COc1cc2c(Nc3ccc(Br)cc3F)ncnc2cc1OCC1CCN(C)CC1`, the call in assay [1], in [3], in [4], in assay [5], in assay [20] and in assay [6] was inactive. Also, the compound was classed as inactive in [7], in assay [9], in assay [11], in [12] and in [16]. Moreover, the Potency result in assay [10], in [13], in assay [15], in assay [19] and in [18] was “inactive” each time.
For `CCC(=O)c1ccc(O)cc1`, the compound was called inactive in assay [1], in [2], in assay [3], in assay [4], in assay [5] and in assay [6]. The compound was called inactive in assay [7], in [8], in [9], in assay [11], in assay [12] and in [16]. The Potency entry in [10], in assay [13], in assay [14], in assay [15] and in assay [18] was “inactive” throughout.
For `CCOC(=O)CCCCCCCCC(=O)OCC`, the result in assay [1], in assay [2], in [3], in [4], in assay [5] and in assay [6] was inactive. In addition, the result in assay [7], in [8], in [9], in assay [12] and in [16] was inactive. For the same compound, the Potency entry in assay [10], in assay [13], in assay [14], in assay [15], in [19] and in [17] was “inactive” throughout. Besides, the Potency entry in [18] is “inactive”.
